BJeLR lethal = BJeLR cell viability loss; inhibition, % (no concentration beside the values); BJeLR (HRASV12) viability, CellTiter-Glo ATP luminescence, 48 h; actives 0.17% (n = 300,000); in the data active = inhibition above about 50%; inconclusive = no clear call, values can overlap the other calls
PrP 5UTR inh = suppresses PrP 5' UTR mRNA reporter expression; AID 488862; inhibition, % (test concentration not listed); cell-based PrP 5' UTR mRNA reporter, plate reader; actives 0.35% (n = 340,000); in the data active = inhibition above about 52%; note: 0 = median of the neutral control wells
UGM FP inh = inhibitors of M. tuberculosis UDP-galactopyranose mutase; P9WIQ1; purified UGM, fluorescence polarization probe displacement; inhibition, % at 10 µM; actives 0.06% (n = 320,000); in the data active = inhibition above about 10%, passing the limit was not always enough; inconclusive = no clear call, values can overlap the other calls
Target sequence (P9WIQ1 whole entry, looked up): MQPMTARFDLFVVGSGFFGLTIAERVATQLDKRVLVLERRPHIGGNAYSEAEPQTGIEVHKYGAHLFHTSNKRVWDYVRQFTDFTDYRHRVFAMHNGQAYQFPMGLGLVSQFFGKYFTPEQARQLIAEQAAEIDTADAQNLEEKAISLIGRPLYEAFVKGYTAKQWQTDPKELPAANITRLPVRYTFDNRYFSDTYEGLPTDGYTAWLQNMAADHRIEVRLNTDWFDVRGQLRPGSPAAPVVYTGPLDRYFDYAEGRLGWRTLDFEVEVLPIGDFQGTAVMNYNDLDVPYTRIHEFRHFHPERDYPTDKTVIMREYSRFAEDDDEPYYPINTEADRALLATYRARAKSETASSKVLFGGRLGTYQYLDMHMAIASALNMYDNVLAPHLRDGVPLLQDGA
RecA splice inh = inhibitors of M. tuberculosis RecA intein splicing; cell-free RecA intein splicing, fluorescence; inhibition, % (concentration not given with the values); P9WHJ3; actives 0.75% (n = 290,000); in the data active = inhibition above about 30%; inconclusive = no clear call, values can overlap the other calls;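 note: 0% = vehicle wells and 100% = reference inhibitor control wells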
Rv3671c inh = inhibitors of M. tuberculosis serine protease Rv3671c. actives 0.048% (n = 320,000). AID 2606. inhibition, % at 5.96 µM; in the data active = inhibition above about 38%;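 note: extracellular domain of Rv3671c used as enzyme; 0% = enzyme with DMSO and 100% = no enzyme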
FadD28 FP inh = M. tuberculosis FadD28 bisubstrate binding inhibition. inhibition, % at 12.5 µM. FadD28 bisubstrate probe binding, fluorescence polarization. actives 0.22% (n = 360,000); in the data active = inhibition above about 8.5%, passing the limit was not always enough; inconclusive = no clear call, values can overlap the other calls
Numbers without * were called inactive. Hits are enriched below; roughly 1.3% of the tested compounds scored in any of these assays.

What do the screens show for `O=C1C2=C(NC(=S)NC2c2ccc(Cl)cc2)NC(c2ccc(Cl)cc2)N1c1ccc(Cl)cc1` (configuration not stated)?
BJeLR lethal: -5; PrP 5UTR inh: -4; UGM FP inh: 0; RecA splice inh: 37*; Rv3671c inh: 0; FadD28 FP inh: -5

What do the screens show for `CS(=O)(=O)C1=NN2C(=N)/C(=C\c3ccc(OC(=O)c4ccco4)cc3)C(=O)N=C2S1`?
BJeLR lethal: -8; PrP 5UTR inh: 0; UGM FP inh: -1; RecA splice inh: 37*; Rv3671c inh: 2; FadD28 FP inh: -3

Results for CCOc1cc(C2C(C#N)=C(N)Oc3n[nH]c(C)c32)ccc1OCCN1CCOCC1 (configuration not stated) ?
BJeLR lethal: -3; PrP 5UTR inh: -22; UGM FP inh: -1; RecA splice inh: 48*; Rv3671c inh: -4; FadD28 FP inh: 0

How did COc1ccccc1/C=C1\SC(=O)N(CCC(=O)NCCCn2ccnc2)C1=O do in these assays?
BJeLR lethal: 83*; PrP 5UTR inh: -43; UGM FP inh: -1; RecA splice inh: 1; Rv3671c inh: 1; FadD28 FP inh: -4

What do the screens show for `COc1ccc(-c2ccc3[nH]c4c(c3c2)CCN2C(=O)[C@@H]([C@H](C)O)[C@@H](N(C)C(=O)Nc3ccc(F)cc3)C[C@@H]42)cc1`?
FadD28 FP inh: -1

What do the screens show for `CC(C)(C)NC(=O)CSc1ncnc2c1nnn2Cc1ccccc1Cl`?
BJeLR lethal: -1; PrP 5UTR inh: -14; UGM FP inh: 1; RecA splice inh: 61*; Rv3671c inh: 5; FadD28 FP inh: -4

What do the screens show for `CCOc1cc(/C=C(\C#N)C(=O)Nc2cccc(C(=O)O)c2)ccc1OCc1ccccc1Cl`?
BJeLR lethal: -5; PrP 5UTR inh: -21; UGM FP inh: 1; Rv3671c inh: 2; FadD28 FP inh: -4

How did N=c1c2c(-c3ccccc3)c(-c3ccccc3)n(Cc3ccco3)c2ncn1CCCn1ccnc1 do in these assays?
BJeLR lethal: 52*; PrP 5UTR inh: -20; UGM FP inh: 2; RecA splice inh: 5; Rv3671c inh: -5; FadD28 FP inh: -5

How did CC1(C(=O)NS(=O)(=O)c2ccc(C#N)cc2)CCN1C(=O)C1(c2ccccc2)CC1 (configuration not stated) do in these assays?
FadD28 FP inh: -4

Results for CC/C(=C/c1sc2ccc(C)cc2[n+]1CCO)SC ?
BJeLR lethal: 10; PrP 5UTR inh: -14; UGM FP inh: 4; RecA splice inh: 34*; Rv3671c inh: 2; FadD28 FP inh: 1

What do the screens show for `[O-]/C(=C(\C(=S)Nc1ccccc1F)[n+]1ccccc1)c1ccc(OC(F)F)cc1`?
BJeLR lethal: 4; PrP 5UTR inh: -26; UGM FP inh: 0; RecA splice inh: 1; Rv3671c inh: -7; FadD28 FP inh: -4

How did CSc1ccc(NC(=O)Nc2ccc(C(=O)NCC(=O)O)cc2)cc1 do in these assays?
BJeLR lethal: -3; PrP 5UTR inh: -9; UGM FP inh: 0; RecA splice inh: 0; FadD28 FP inh: 11*

How did COc1ccc(C(=O)Nc2cc(OC)c(NC(=O)Nc3ccccc3)cc2OC)cc1 do in these assays?
FadD28 FP inh: -1

What do the screens show for `COc1ccccc1Nc1nnc(C)c(=O)[nH]1`?
BJeLR lethal: -15; PrP 5UTR inh: -5; UGM FP inh: -4; RecA splice inh: 0; Rv3671c inh: -3; FadD28 FP inh: 0

Results for CCC(C)(C)c1ccc(OCCCC[n+]2cccc(C)c2C)c(C(C)(C)CC)c1 ?
BJeLR lethal: 57*; PrP 5UTR inh: -3; UGM FP inh: -3; RecA splice inh: 18; Rv3671c inh: 5; FadD28 FP inh: -7

Results for O=S(=O)(Cc1ccccc1Cl)NCc1ccccc1 ?
BJeLR lethal: -1; PrP 5UTR inh: -19; UGM FP inh: -1; RecA splice inh: -1; Rv3671c inh: -1; FadD28 FP inh: -4

How did CCc1cccc2c(C(=O)COC(=O)c3cnc(C)cn3)c[nH]c12 do in these assays?
PrP 5UTR inh: -23; UGM FP inh: 0; Rv3671c inh: 3; FadD28 FP inh: 13*

What do the screens show for `O=C(CCl)Nc1cc(SCC(O)CO)cc([N+](=O)[O-])c1` (configuration not stated)?
BJeLR lethal: 81*; PrP 5UTR inh: 14; RecA splice inh: 16; FadD28 FP inh: 0

Results for CCOC(=O)C1(C)CCCN(C(=O)c2cc(C)oc2C)C1 (configuration not stated) ?
FadD28 FP inh: -3

How did O=C(N/N=C/c1ccc([N+](=O)[O-])o1)c1ccccc1NS(=O)(=O)c1cccs1 do in these assays?
BJeLR lethal: 6; PrP 5UTR inh: -6; UGM FP inh: 1; RecA splice inh: 40*; Rv3671c inh: 5; FadD28 FP inh: 3

What do the screens show for `COc1ccc(C2C(C(=O)c3cccs3)=C(O)C(=O)N2c2nncs2)cc1` (configuration not stated)?
BJeLR lethal: 5; PrP 5UTR inh: -38; UGM FP inh: 13*; RecA splice inh: 6; Rv3671c inh: 0; FadD28 FP inh: -9

Results for COc1ccc(OC)c(C2CC(=O)C(C)C(c3cc(OC)ccc3OC)N2)c1 (configuration not stated) ?
BJeLR lethal: 3; PrP 5UTR inh: -17; UGM FP inh: -2; RecA splice inh: 0; Rv3671c inh: 3; FadD28 FP inh: 1

How did Cc1onc(C(=O)N2CCN(C(c3ccccc3)c3ccccc3)CC2)c1[N+](=O)[O-] do in these assays?
BJeLR lethal: 75*; PrP 5UTR inh: -7; UGM FP inh: 1; RecA splice inh: 1; Rv3671c inh: 2; FadD28 FP inh: -1

What do the screens show for `COc1ccc(S(=O)(=O)NCc2cccnc2)cc1C`?
BJeLR lethal: 15; PrP 5UTR inh: -18; UGM FP inh: 4; RecA splice inh: -2; Rv3671c inh: -1; FadD28 FP inh: -2

How did CN(C)c1ccc(-c2ccnc3c2CC(C)(C(=O)NCC2CC2)O3)cc1 (configuration not stated) do in these assays?
FadD28 FP inh: 0

Results for Cc1nc(NC(=O)c2ccccc2)sc1-c1cc(C(=O)O)nn1Cc1ccccc1 ?
FadD28 FP inh: -3

How did Cc1ccc(C)n1C(CC(=O)O)c1ccc(C#N)cc1 (configuration not stated) do in these assays?
BJeLR lethal: 1; PrP 5UTR inh: -24; UGM FP inh: 2; RecA splice inh: -2; Rv3671c inh: 0; FadD28 FP inh: 11*

How did COCCCn1c(=O)/c(=C\c2ccccc2OC(C)C)s/c1=C(/C#N)C(=O)Nc1ccc(C(=O)O)cc1 do in these assays?
BJeLR lethal: -3; PrP 5UTR inh: 1; UGM FP inh: 15*; RecA splice inh: -10; Rv3671c inh: -18; FadD28 FP inh: -1

What do the screens show for `CC(C)CS(=O)(=O)C1=NN2C(=N)/C(=C\c3ccc(OC(=O)c4ccco4)cc3)C(=O)N=C2S1`?
BJeLR lethal: 4; PrP 5UTR inh: -7; UGM FP inh: -2; RecA splice inh: 40*; Rv3671c inh: -10; FadD28 FP inh: 4

How did O=C(NCc1ccccc1)c1sc(=S)n2c1[nH]c(=O)c1ccccc12 do in these assays?
BJeLR lethal: 6; PrP 5UTR inh: -25; UGM FP inh: 0; RecA splice inh: -54; Rv3671c inh: -7; FadD28 FP inh: 41*

What do the screens show for `Cc1ccc2nsnc2c1NS(=O)(=O)c1c(C)ccc2nsnc12`?
BJeLR lethal: 0; PrP 5UTR inh: -20; UGM FP inh: 2; RecA splice inh: 36*; Rv3671c inh: -5; FadD28 FP inh: -3

What do the screens show for `CCN(CC)S(=O)(=O)c1ccc(N2C(=O)CC2(/C=C/c2ccccc2)C(=O)NC2CCCC2)cc1` (configuration not stated)?
BJeLR lethal: 10; PrP 5UTR inh: -25; UGM FP inh: -2; RecA splice inh: -4; Rv3671c inh: 1; FadD28 FP inh: -1

Screening data as filed in PubChem.
